Experimental data reported in PubChem BioAssay (NCATS).
Results filed as inconclusive are left out. Entries that show only a call come without a potency. Unmarked numbers belong to inactive results. Active and inactive are the calls of the source. Calls follow the shape of the dose curve; as a rule, active = well fitted cell-killing curve with a large enough effect; inconclusive = small, poorly fitted or top-dose-only effect, or effect the other way; inactive = no such curve, though single readings can be large or run the other way.

Assay: Viability qHTS for spleen associated tyrosine kinase inhibitor (SYKi) naive MV4-11 cells (AID 1963823); also: nearly all actives have a fitted effect of over 40% in size
Settings: MV4-11 AML viability, CellTiter-Glo luminescence, 72 h; series mostly up to 45 µM
Procedure, shortened: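 CellTiter-Glo luminescence, 10 min room-temperature incubation, gave viability. Cells: naive MV4-11 (500/well), treated 72 hr at 37 C, 5% CO2.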
Potency is read from the fitted curve at half-maximal effect.

**Q.** For `C/C=C1\[C@H](O[C@@H]2O[C@H](CO)[C@@H](O)[C@H](O)[C@H]2O)OC=C(C(=O)OCCc2ccc(O)cc2)[C@H]1CC(=O)OCCc1ccc(O)cc1`, which Potency is on record?
**A.** Its Potency is “inactive”.

**Q.** With `CC[C@@H](O)C[C@@H]1C(C)=C[C@@H]2CCCC[C@@H]2[C@@]1(C)C(=O)O` as the compound, how does the Potency read?
**A.** Its Potency is “inactive”.

**Q.** For `Cc1cc(Cl)ccc1COc1ccnn1-c1cc(C(=O)O)ccn1`, which Potency is on record?
**A.** The Potency was “inactive”.

**Q.** For `C=C1C[C@]23C[C@H]1[C@@H](O)C[C@H]2[C@@]12C=C[C@H](O)[C@@](C)(C(=O)O1)[C@H]2[C@@H]3C(=O)O`, which Potency is on record?
**A.** Its Potency is “inactive”.

**Q.** With `C=CC1C(OC2OC(CO)C(O)C(O)C2O)OC=C(C(=O)OC)C1CC1CC(=O)CC(CCc2ccc(O)cc2)O1` (stereo not given) as the compound, how does the Potency read?
**A.** The Potency was “inactive”.

**Q.** Which Potency does the source give for `NC(=O)[C@H]1CCCCc2c1[nH]c1ccc(Cl)cc21` here?
**A.** The Potency was “inactive”.

**Q.** For `C[C@H]1CC(=O)C2=C(C1)C(O)C(O)[C@@]1(O)[C@H]2C(=O)c2cccc(O)c2[C@@H]1O` (stereo not given in full), which Potency is on record?
**A.** The Potency was “inactive”.

**Q.** For `COC(=O)C1=C(C)NC(C)=C(C(=O)OCCN(C)Cc2ccccc2)C1c1cccc([N+](=O)[O-])c1` (stereo not given), which Potency is on record?
**A.** Its Potency is 11.9 µM (active).

**Q.** For `O=C(O[C@@H]1O[C@H](CO)[C@@H](O)[C@H](O)[C@H]1O)c1ccccc1`, which Potency is on record?
**A.** Its Potency is “inactive”.

**Q.** Which Potency does the source give for `CCOc1nc(NC(=O)Cc2cc(OC)ccc2OC)cc(N)c1C#N` here?
**A.** Its Potency is “inactive”.

**Q.** With `CC1(C)CC(NC(=O)C(=O)Nc2ccc(Br)cc2)CC(C)(C)N1` as the compound, how does the Potency read?
**A.** The Potency was 3.26 µM (active).

**Q.** With `CCN(Cc1cccnc1)C(=O)CN(c1ccc(OC)nc1)S(=O)(=O)c1ccccc1C` as the compound, how does the Potency read?
**A.** The Potency was “inactive”.

**Q.** Which Potency does the source give for `CC1(C)C[C@H](O)C[C@@]2(C)OC(=O)C=C12` here?
**A.** The Potency was “inactive”.

**Q.** For `COc1ccc(C(O[C@@H]2O[C@H](CO)[C@@H](O)[C@H](O)[C@H]2O)C(CO)Oc2ccc(/C=C/CO)cc2OC)cc1O` (stereo not given in full), which Potency is on record?
**A.** The Potency was “inactive”.

**Q.** For `C/C=C/C=C/C=C/C(=O)OC1C=C2C(O)OC(=O)[C@]2(O)[C@@]2(C)CCCC(C)(C)[C@H]12` (stereo not given in full), which Potency is on record?
**A.** Its Potency is 6.32 µM (active).

**Q.** Which viability (% of control) does the source give for `C=CC(C)(CC/C=C(\C)C(=O)OC[C@H]1O[C@@H](OC(C)(C=C)CC/C=C(\C)C(=O)O[C@H]2[C@H](O)[C@@H](O)[C@H](OC(C)(C=C)CC/C=C(\C)C(=O)O)O[C@@H]2CO)[C@H](O)[C@@H](O)[C@@H]1O)O[C@@H]1O[C@H](CO)[C@@H](O)[C@H](O)[C@H]1O` (stereo not given in full) here?
**A.** Its viability (% of control) is 81.1% [at 9.25 µM].

**Q.** For `CC12CC(O)C(O)C=C1c1cc(O)cc(O)c1C(=O)O2` (stereo not given), which Potency is on record?
**A.** The Potency was “inactive”.

**Q.** Which Potency does the source give for `CC(=O)O[C@H]1CC[C@@]2(C)C(CC[C@@H](C)[C@]23Cc2c(O)cc4c(c2O3)CN([C@@H](CCC(=O)O)C(=O)O)C4=O)C1(C)C` (stereo not given in full) here?
**A.** Its Potency is “inactive”.

**Q.** With `O=C(O)c1ccncc1Nc1nn(CCN2CCC(F)(F)CC2)c2ccc(F)cc12` as the compound, how does the Potency read?
**A.** Its Potency is “inactive”.

**Q.** With `CC(C)S(=O)(=O)N[C@H]1CCOC[C@@H]1c1ccc(-c2ccc(C#N)s2)cc1` as the compound, how does the Potency read?
**A.** The Potency was “inactive”.

**Q.** With `CC(=O)N[C@@H](Cc1c[nH]c2ccccc12)C(=O)N[C@@H](CCC(=O)O)C(=O)N[C@@H](Cc1cnc[nH]1)C(=O)N[C@@H](CC(=O)O)C(=O)Nc1ccc2c(C(F)(F)F)cc(=O)oc2c1` as the compound, how does the Potency read?
**A.** Its Potency is “inactive”.

**Q.** With `C=C1C(=O)OC2/C=C(\CO)CC/C=C(\C=O)C(O)C(OC(=O)C(C)CC)C12` (stereo not given) as the compound, how does the Potency read?
**A.** The Potency was 2.02 µM (active).

**Q.** Which Potency does the source give for `CC1(C)CC[C@]2(C(=O)O[C@@H]3O[C@H](CO)[C@@H](O)[C@H](O)[C@H]3O)[C@H](O)C[C@]3(C)C(=CCC4[C@@]5(C)CC[C@H](O[C@@H]6OC[C@@H](O)[C@H](O)[C@H]6O)[C@@](C)(C(=O)O)C5CC[C@]43C)[C@@H]2C1` (stereo not given in full) here?
**A.** The Potency was “inactive”.

**Q.** Which Potency does the source give for `Brc1ccc([C@H]2CN3CCSC3=N2)cc1` here?
**A.** Its Potency is “inactive”.

**Q.** With `COc1cc(C(C)=O)c(OC)c2c1OC(C)(C)C=C2` as the compound, how does the Potency read?
**A.** Its Potency is “inactive”.

**Q.** Which Potency does the source give for `C=C1CC[C@@H]2[C@](C)(CO[C@@H]3O[C@H](CO)[C@@H](O)[C@H](O)[C@H]3O)CCC[C@@]2(C)[C@@H]1CCC1=CCOC1=O` here?
**A.** Its Potency is “inactive”.

**Q.** For `C[C@@H]1CC[C@@]23CC[C@]4(C)[C@@](C=CC5[C@@]6(C)CC[C@H](O)C(C)(C)C6CC[C@]54C)(OC2=O)C3[C@H]1C` (stereo not given in full), which Potency is on record?
**A.** The Potency was “inactive”.

**Q.** With `O=S(=O)(c1ccccc1)c1cnc2c(N3CCNCC3)cccc2c1` as the compound, how does the Potency read?
**A.** Its Potency is “inactive”.

**Q.** With `C=CC1(C)C=C2CC[C@H]3[C@@](C)(C(=O)O)CCC[C@]3(C)C2CC1` (stereo not given in full) as the compound, how does the Potency read?
**A.** Its Potency is 1.61 µM (active).

**Q.** Which viability (% of control) does the source give for `CC(=O)O[C@H]1CC[C@@]2(CI)C(=CC[C@@H]3[C@@H]2CC[C@]2(C)[C@@H]([C@H](C)CCCC(C)C)CC[C@@H]32)C1` here?
**A.** Its viability (% of control) is 88.4% [at 9.25 µM].

**Q.** With `COC(=O)[C@H](O)[C@H]1C(C)(C)[C@H](OC(C)=O)[C@@]2(O)C(=O)[C@]1(C)C1CC[C@]3(C)C(CC(=O)O[C@H]3c3ccoc3)[C@]13O[C@@H]32` (stereo not given in full) as the compound, how does the Potency read?
**A.** Its Potency is “inactive”.

**Q.** Which Potency does the source give for `CC(C)c1cccc(C(C)C)c1NC(=O)Nc1ccc(Sc2ccc([N+](=O)[O-])cc2)cc1` here?
**A.** The Potency was 7.31 µM (active).

**Q.** Which Potency does the source give for `COC(=O)C(CC1(O)c2ccccc2N2C(=O)C(C)(C)N(O)C21)n1cnc2ccccc2c1=O` (stereo not given) here?
**A.** Its Potency is “inactive”.

**Q.** With `CC1=C2C(=O)O[C@@H](c3ccoc3)[C@]2(C)CCC1` as the compound, how does the Potency read?
**A.** The Potency was “inactive”.

**Q.** Which Potency does the source give for `COC1C(CO)OC(n2cnc3c(=O)[nH]cnc32)C1O` (stereo not given) here?
**A.** The Potency was “inactive”.

**Q.** With `O=C(/C=C/c1ccc(O)cc1)OC[C@H]1O[C@@H](O/C(=C\c2ccccc2)C(=O)O)[C@H](O)[C@@H](O)[C@@H]1O` as the compound, how does the Potency read?
**A.** Its Potency is “inactive”.

**Q.** With `C=C1CCC2C(C)(COC(C)=O)CCCC2(C)C1CCC(C)CC(=O)O` (stereo not given) as the compound, how does the Potency read?
**A.** Its Potency is “inactive”.

**Q.** For `CC1(C)CCCC2(C)C(C(=O)O)=CCC12` (stereo not given), which Potency is on record?
**A.** Its Potency is “inactive”.

**Q.** Which Potency does the source give for `OC[C@H]1O[C@@H](Oc2cc(O)c3c(c2)O[C@@H](c2ccc(O)cc2)[C@H](O)C3)[C@H](O)[C@@H](O)[C@@H]1O` here?
**A.** Its Potency is “inactive”.

**Q.** For `O=C(CC(c1ccccc1)c1ccccc1)N1CCN(C(c2ccccc2)c2ccccc2)CC1`, which Potency is on record?
**A.** Its Potency is 13 µM (active).
